An excerpt weighted towards active compounds, which were near 6.8% of everything screened.
Cy5 interf NS3h: enhances or quenches Cy5 fluorescence in NS3h assay; Cy5-dT15 DNA with NS3h, fluorescence interference; actives lie on both sides; signal over control mean, under 1 quenches; 16,000 compounds, 6% hits; fluorescence interference ratio at 100 µM;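 active = compound fluorescence over control fluorescence at most 0.8, a quencher, or at least a set upper limit, an enhancer; inactive = ratio between 0.8 and the set upper limit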
NS3h inh CB: blocks HCV NS3 helicase binding to DNA; NS3h Cy5-dT15 DNA binding, fluorescence polarization; inhibition, % at 100 µM; 16,000 compounds, 1.6% hits;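 active = inhibition above the average over every tested compound plus 3 SD, cut at about 40% in these data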
* marks the source's active call; other numbers are inactive results.

SMILES	Cy5 interf NS3h	NS3h inh CB
O=C(NC(CS)C(=O)O)c1cncc(O)c1 (centres undefined)	0.643*	0.3
O=C(Nc1ccc(O)cc1)c1ccc2c(c1)C(=O)N(c1ccc([N+](=O)[O-])cc1)C2=O	0.65*	0.0
O=C(Nc1ccc(NC(=O)c2cc([N+](=O)[O-])ccc2Cl)cc1)c1ccc(Br)cc1	0.536*	18.0
COc1cc(C=C2C(=O)NC(=O)NC2=O)ccc1OCCOc1ccc(C)cc1	0.882	-2.8
COc1ccc(C2C(C(=O)OC(C)C)=C(C)N=c3s/c(=C\c4ccc(C)o4)c(=O)n32)cc1 (centres undefined)	1.07	2.2
O=C(NCc1ccc(F)cc1)c1ccccc1Br	1.02	8.2
Cc1ccc(C2CC(C(F)(F)F)n3nc(C(=O)N4CCN(c5ccc(F)cc5)CC4)cc3N2)cc1 (centres undefined)	0.92	6.4
C=C1CSc2nc(=O)c3c4c(sc3n21)CCC4	0.938	5.8
Cc1nnc(C)n1/N=C\c1ccccc1Br	1.01	3.8
O=C1c2cccc3cccc(c23)C(=O)N1/N=C\c1ccc(O)cc1	1.03	6.7
Cc1ccc(C2CC(C(F)(F)F)n3nc(C(=O)N4CCN(c5ccc(F)cc5)CC4)c(Cl)c3N2)cc1 (centres undefined)	0.49*	10.5
C/C(O)=C(\C#N)P(C)(=O)OCC(C)C (centres undefined)	0.97	-4.3
O=c1oc(-c2cccc(F)c2)nc2ccc(Cc3ccc4nc(-c5cccc(F)c5)oc(=O)c4c3)cc12	0.769*	19.8
O=C(Nc1cccc(C(F)(F)F)c1)c1cnn2c(C(F)(F)F)cc(-c3cccs3)nc12	0.661*	7.7
CN(C)CCn1c2ccccc2c2nc3ccc([N+](=O)[O-])cc3cc21	0.745*	-13.0
COc1cccc(N2C(=O)C(=O)C(=C(O)c3ccccc3)C2c2ccc(Br)cc2)c1 (centres undefined)	0.902	-4.9
CN(C)CC(Oc1ccc(F)cc1)C(=O)O (centres undefined)	0.949	2.3
O=C(/C=C/c1ccc(-c2ccc(Cl)cc2)o1)c1ccc([N+](=O)[O-])cc1	1.01	9.7
CN1C(=O)C(=Cc2ccccc2OCc2ccc([N+](=O)[O-])cc2)C(=O)N(C)C1=O	0.576*	32.8
COc1cc(/C=c2\sc3nc4ccccc4n3c2=O)ccc1OCCOc1ccc(C(C)(C)C)cc1	1.02	1.3
O=C(Nc1ccc(-c2nc3ccccc3s2)c(O)c1)c1ccc(-c2cccc([N+](=O)[O-])c2)o1	0.563*	-60.6
Cc1ccc(NC(=S)NC(=O)/C=C/c2ccccc2)cc1NC(=O)c1ccccc1	1.05	-6.3
CC(=O)c1ccc(N2CCN(S(=O)(=O)c3ccccc3)CC2)c(F)c1	0.785*	8.7
C=CCCCC(=O)Nc1ccc(-c2ccc(NC(=O)CCCC=C)cc2)cc1	0.941	7.6
O=c1cc(-c2ccccc2)nc2cc(-c3cccc(Cl)c3)[nH]n12	1.24*	-57.9
SMILES	Cy5 interf NS3h	NS3h inh CB
O=C(O)/C=C\C(=O)Nc1ccc(C(=O)c2ccccc2)cc1	0.983	0.0
O=C(Oc1cccc2ccccc12)c1ccc(Cl)cc1Cl	0.641*	5.9
COCCNC(=O)c1ccc(Cl)c([N+](=O)[O-])c1	1.07	4.4
O=C(Nc1ccc(NC(=O)c2ccccc2Br)cc1)c1ccccc1Br	0.956	8.6
Cc1ccc(C(=O)/C(=C/c2ccc(-c3cccc([N+](=O)[O-])c3)o2)c2nc3ccccc3o2)cc1	0.978	10.6
CC(C)(C)N1C(=O)NC(=O)C(=Cc2ccc([N+](=O)[O-])s2)C1=O	0.883	39.8
CCN1C(=O)/C(=C\c2cccc(OCCOc3cccc(OC)c3)c2)SC1=S	1.03	7.1
O=C(COc1ccc(Cl)cc1Br)NCc1ccc2c(c1)OCO2	0.939	-7.2
Cc1onc(-c2ccccc2Cl)c1C(=O)Nc1ccc(S(=O)(=O)Nc2ncccn2)cc1	1.04	3.6
COc1ccc(N2C(=O)NC(=O)/C(=C\c3cc(OC)c(OC)cc3OC)C2=O)cc1	1.01	1.2
Cc1ccc2c(c1)N(C(=O)Nc1ccccc1)C(C)(C)CC2C (centres undefined)	1.03	6.3
Cc1cc(Nc2cccc(F)c2)n2c(nc3ccccc32)c1C#N	1.02	2.4
O=c1c2c(nc3cc(-c4cccc(F)c4)[nH]n13)CCCC2	1.09	9.9
O=C(CSCC(=O)Nc1ccc([N+](=O)[O-])cc1)Nc1ccccc1	0.623*	5.9
Cc1cc(=O)n2ccc(CN(C)C)c(O)c2n1	0.621*	5.2
CC(C)(C)C1=NN(C(=O)c2ccc([N+](=O)[O-])cc2)C(O)(C(F)(F)F)C1 (centres undefined)	0.672*	15.0
COc1ccc(C2C3=C(CC(C)(C)CC3=O)OC3=C2C(=O)CC(C)(C)C3)cc1Br	0.886	16.4
O=C(NC(=S)Nc1cccc(NC(=O)c2ccccc2Cl)c1)c1ccco1	0.872	44.1*
O=C1NN(c2ccccc2)C(=O)/C1=C/c1ccc(OCc2ccccc2F)cc1	1.03	13.6
CCOC(=O)COc1ccc(/C=C2\C(=O)NN(c3ccc(Cl)c(Cl)c3)C2=O)cc1OC	0.802*	17.7
O=C(CC(c1ccccc1)c1ccccc1)Nc1ccc(Cl)cn1	0.655*	8.7
